Our source for the composite z-score and z-score values is PubChem BioAssay.

For assay [1], the system named is PRMT1 (protein arginine N-methyltransferase 1). The assay can be described thus: small molecules binding arginine methyltransferase PRMT1 – biochemical, small-molecule microarray, 635 nm fluorescence, primary screen (AID 1088).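 Also: binding of Prmt1 protein to compounds spotted on small-molecule microarray slides.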 To be noted: higher = more signal.
A short description of assay [2]: growth effects on S. cerevisiae YJM789 – YJM789 clinical isolate, OD600, 24 h, basal, primary screen (AID 1089).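 Also: growth of clinical yeast isolate S. cerevisiae YJM 789 seeded 1000 cells per well; test concentration not given here.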 The settings on record: higher = more signal, called active from +8 up or from −8 down.
The nature of assay [3]: S. pombe growth modifiers, basal conditions – strain 972, OD600, 24 h, no modulator, primary screen (AID 1090).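 Also: basal condition with compound alone and no growth modifier present; test concentration not given here.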 The settings on record: S. pombe 972 growth, higher = more signal, called active from +8 up or from −8 down.
Assay [4] in a line: budding yeast growth modifiers under rapamycin – strain BY4716, OD600, 96 h, primary screen (AID 1091). Also: test concentration not given here. The settings on record: S. cerevisiae BY4716 + rapamycin, higher = more signal, called active from +8 up or from −8 down.
Assay [5] deals with Torsin-1A-interacting protein 2 (Homo sapiens) (UniProt Q8NFQ8). The assay can be described thus: small molecules binding lysate-expressed LULL1 – cell lysate, human LULL1 lysate, 635/667 nm fluorescence, primary screen (AID 1092).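 Also: probe is lysate of COS7 cells overexpressing human LULL1; score merges per-feature 667 nm fluorescence with signal-to-noise.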 To be noted: small-molecule microarray, hLULL1 lysate binding, 635 nm fluorescence; higher = more signal.
Chain of Torsin-1A-interacting protein 2 (Homo sapiens) (Q8NFQ8 whole entry, looked up): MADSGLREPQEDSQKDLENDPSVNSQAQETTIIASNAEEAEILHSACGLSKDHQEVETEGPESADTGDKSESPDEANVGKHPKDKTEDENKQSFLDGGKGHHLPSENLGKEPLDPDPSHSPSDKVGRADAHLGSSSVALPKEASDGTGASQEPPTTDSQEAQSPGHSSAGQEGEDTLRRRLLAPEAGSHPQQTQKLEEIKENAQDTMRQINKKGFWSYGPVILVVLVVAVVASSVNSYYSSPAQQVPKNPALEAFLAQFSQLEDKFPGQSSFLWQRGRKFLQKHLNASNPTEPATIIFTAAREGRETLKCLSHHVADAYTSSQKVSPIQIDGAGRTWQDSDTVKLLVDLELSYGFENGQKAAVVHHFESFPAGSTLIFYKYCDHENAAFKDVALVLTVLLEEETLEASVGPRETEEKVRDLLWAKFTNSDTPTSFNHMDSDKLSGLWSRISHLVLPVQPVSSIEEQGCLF
Assay [6] can be described thus: optical density change of DRC41 E. coli – strain DRC41, OD650, 24 h, E. coli filamentation project, primary screen (AID 1093).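 Also: MC1000 strain lacking acrAB efflux and sulA so SOS filamentation is blocked; test concentration not given here.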 The settings on record: E. coli DRC41 growth, higher = more signal, called active from +8 up or from −8 down.
A short description of assay [7]: probe aLefty2 binding to arrayed compounds – biochemical, biotinylated probe, 635/667 nm fluorescence, primary screen (AID 1094).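 Also: score merges spot fluorescence near 667 nm with spot signal-to-noise ratio.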 To be noted: small-molecule microarray, higher = more signal.
Assay [8] has as its system Noggin (protein binding on small-molecule microarray). The experiment in a line: small molecules binding Noggin protein – biochemical, 635/667 nm fluorescence, primary screen (AID 1095).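 Also: score merges 667 nm feature fluorescence with signal to noise over triplicate slides.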 The settings on record: 635 nm fluorescence, higher = more signal.
Assay [9] concerns the target Neurogenic locus notch homolog protein 3 (Homo sapiens) (UniProt Q9UM47). The experiment in a line: small molecules binding NOTCH3 protein – biochemical, 635/667 nm fluorescence, primary screen (AID 1096). The settings on record: small-molecule microarray, 635 nm fluorescence, higher = more signal.
Assay [10] is described as follows: probe aEGFR binding to arrayed compounds – biochemical, biotinylated probe, 635/667 nm fluorescence, primary screen (AID 1097).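 Also: probe is a biotinylated anti-EGFR antibody binding compounds printed on slides; score combines fluorescence near 667 nm and signal to noise of each spot.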 The settings on record: small-molecule microarray, higher = more signal.
In assay [11] the test system is Plasmodium falciparum Sir2 (PF13_0152, Sir2A). The assay can be described thus: Plasmodium falciparum Sir2A binding compounds – biochemical, small-molecule microarray, 635 nm fluorescence, primary screen (AID 1098).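 Also: score merges spot fluorescence intensity with its signal-to-noise ratio.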 To be noted: fluorescence 635 nm, higher = more signal.
Assay [12] in a line: probe aDKK1 binding to arrayed compounds – biochemical, biotinylated probe, 635/667 nm fluorescence, primary screen (AID 1099).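 Also: score merges 667nm spot fluorescence with signal to noise across triplicate slides; reference of the scale not given here.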 To be noted: small-molecule microarray, higher = more signal.
Assay [13] in a line: probe aCHRDL2 binding to arrayed compounds – biochemical, biotinylated probe, 635/667 nm fluorescence, primary screen (AID 1100). To be noted: small-molecule microarray, higher = more signal.
Assay [14] can be described thus: change in splice reporter luminescence, either direction, cell-based, HEK293, spliceosome inhibition project, primary screen (AID 1101).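 Also: HEK293 cells carrying a splicing-competent luciferase reporter gene; test concentration not given here.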 To be noted: HEK293 splicing luciferase reporter, 24 h, higher = more signal, called active from +8 up or from −8 down. On the technique in general: In a reporter assay the amount or activity of a reporter protein is the signal.
Assay [15] concerns the target Fibroblast growth factor 10 (Homo sapiens) (UniProt O15520). The experiment in a line: compounds binding fibroblast growth factor 10 – biochemical, small-molecule microarray, 635 nm fluorescence, primary screen (AID 1102). The settings on record: FGF10 binding, fluorescence 635 nm, higher = more signal.
The subject of assay [16] is glycogen synthase kinase-3 (GSK3A per assay name; protocol says GSK3B). The assay can be described thus: compounds binding glycogen synthase kinase-3 – biochemical, small-molecule microarray, 635 nm fluorescence, GSK3A, primary screen (AID 1103). Also: the record names both GSK3A and GSK3B. To be noted: fluorescence 635 nm, higher = more signal.
In assay [17] the target is Epidermal growth factor receptor (Homo sapiens) (UniProt P00533). The experiment in a line: compounds binding epidermal growth factor receptor – biochemical, small-molecule microarray, 635 nm fluorescence, primary screen (AID 1104).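 Also: score merges 667 nm emission intensity with spot signal to noise over triplicate slides.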 The settings on record: EGFR binding, higher = more signal.
Chain of Epidermal growth factor receptor (Homo sapiens) (P00533 whole entry, looked up): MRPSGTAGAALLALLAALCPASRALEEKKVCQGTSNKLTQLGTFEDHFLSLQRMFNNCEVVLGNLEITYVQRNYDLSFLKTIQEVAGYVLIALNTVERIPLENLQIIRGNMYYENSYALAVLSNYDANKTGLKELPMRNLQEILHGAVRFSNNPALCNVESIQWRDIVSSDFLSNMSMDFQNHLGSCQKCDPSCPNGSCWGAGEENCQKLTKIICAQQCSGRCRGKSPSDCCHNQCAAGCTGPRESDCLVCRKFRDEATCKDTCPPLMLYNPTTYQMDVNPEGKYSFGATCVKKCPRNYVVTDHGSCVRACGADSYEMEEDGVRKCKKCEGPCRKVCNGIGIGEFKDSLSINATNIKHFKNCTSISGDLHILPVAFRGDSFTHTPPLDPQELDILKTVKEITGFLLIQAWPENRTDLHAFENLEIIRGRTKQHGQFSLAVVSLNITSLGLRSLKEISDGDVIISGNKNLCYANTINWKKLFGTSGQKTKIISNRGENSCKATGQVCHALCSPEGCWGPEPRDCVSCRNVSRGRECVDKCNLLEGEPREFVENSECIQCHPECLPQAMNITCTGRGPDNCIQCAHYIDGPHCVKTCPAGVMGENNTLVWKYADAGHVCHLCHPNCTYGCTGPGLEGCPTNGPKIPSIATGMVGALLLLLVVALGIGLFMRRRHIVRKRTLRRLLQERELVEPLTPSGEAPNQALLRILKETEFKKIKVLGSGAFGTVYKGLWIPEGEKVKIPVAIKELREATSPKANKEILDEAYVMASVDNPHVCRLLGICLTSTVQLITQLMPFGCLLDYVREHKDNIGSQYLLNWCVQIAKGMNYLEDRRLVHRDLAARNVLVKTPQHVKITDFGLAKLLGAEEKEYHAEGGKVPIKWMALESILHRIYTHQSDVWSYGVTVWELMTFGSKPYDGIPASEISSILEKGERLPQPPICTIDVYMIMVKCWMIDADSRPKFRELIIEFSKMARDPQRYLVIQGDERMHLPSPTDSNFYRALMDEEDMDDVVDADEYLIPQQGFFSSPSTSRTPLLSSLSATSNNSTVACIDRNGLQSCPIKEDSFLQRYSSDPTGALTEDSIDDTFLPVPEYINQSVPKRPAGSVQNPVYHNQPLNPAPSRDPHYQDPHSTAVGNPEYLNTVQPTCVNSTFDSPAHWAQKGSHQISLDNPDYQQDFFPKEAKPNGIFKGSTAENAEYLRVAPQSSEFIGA
Assay [18] has as its target Follistatin-related protein 3 (Homo sapiens) (UniProt O95633). The experiment in a line: compounds binding follistatin-related protein 3 – biochemical, small-molecule microarray, 635 nm fluorescence, primary screen (AID 1105).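 Also: score merges emission near 667 nm and signal to noise per printed spot across three slides.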 To be noted: FSTL3 binding, higher = more signal.
Assay [19] deals with Dickkopf-related protein 1 (Homo sapiens) (UniProt O94907). The experiment in a line: small molecules binding DKK1 protein – biochemical, small-molecule microarray, 635 nm fluorescence scan, primary screen (AID 1106).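 Also: score merges emission near 667 nm with signal to noise over three replicate slides.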 To be noted: higher = more signal.
Chain of Dickkopf-related protein 1 (Homo sapiens) (O94907 whole entry, looked up): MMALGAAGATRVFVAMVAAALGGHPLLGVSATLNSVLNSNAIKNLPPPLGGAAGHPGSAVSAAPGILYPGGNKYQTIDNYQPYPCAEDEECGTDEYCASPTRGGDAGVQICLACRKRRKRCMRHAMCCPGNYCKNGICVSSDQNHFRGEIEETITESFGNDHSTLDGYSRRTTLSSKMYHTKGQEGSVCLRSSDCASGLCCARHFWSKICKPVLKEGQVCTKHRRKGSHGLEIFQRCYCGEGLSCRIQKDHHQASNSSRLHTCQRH
The test system of assay [20] is Inhibin beta A chain (activin A). The assay can be described thus: small molecules binding activin A – biochemical, small-molecule microarray, 635 nm fluorescence scan, primary screen (AID 1107).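 Also: mouse activin A protein probed at 4.33 µg/mL on printed slides; score merges bound-protein fluorescence near 667 nm with spot signal-to-noise.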 The settings on record: INHBA, higher = more signal.

Active and inactive are the calls of the source.

Chain of Fibroblast growth factor 10 (Homo sapiens) (O15520 whole entry, looked up): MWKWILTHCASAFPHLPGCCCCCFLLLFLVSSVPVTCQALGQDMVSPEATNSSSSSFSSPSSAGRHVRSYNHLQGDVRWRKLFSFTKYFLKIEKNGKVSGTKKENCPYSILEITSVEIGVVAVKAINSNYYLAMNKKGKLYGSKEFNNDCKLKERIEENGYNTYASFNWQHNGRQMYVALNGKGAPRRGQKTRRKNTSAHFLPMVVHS
Chain of Neurogenic locus notch homolog protein 3 (Homo sapiens) (Q9UM47 whole entry, looked up): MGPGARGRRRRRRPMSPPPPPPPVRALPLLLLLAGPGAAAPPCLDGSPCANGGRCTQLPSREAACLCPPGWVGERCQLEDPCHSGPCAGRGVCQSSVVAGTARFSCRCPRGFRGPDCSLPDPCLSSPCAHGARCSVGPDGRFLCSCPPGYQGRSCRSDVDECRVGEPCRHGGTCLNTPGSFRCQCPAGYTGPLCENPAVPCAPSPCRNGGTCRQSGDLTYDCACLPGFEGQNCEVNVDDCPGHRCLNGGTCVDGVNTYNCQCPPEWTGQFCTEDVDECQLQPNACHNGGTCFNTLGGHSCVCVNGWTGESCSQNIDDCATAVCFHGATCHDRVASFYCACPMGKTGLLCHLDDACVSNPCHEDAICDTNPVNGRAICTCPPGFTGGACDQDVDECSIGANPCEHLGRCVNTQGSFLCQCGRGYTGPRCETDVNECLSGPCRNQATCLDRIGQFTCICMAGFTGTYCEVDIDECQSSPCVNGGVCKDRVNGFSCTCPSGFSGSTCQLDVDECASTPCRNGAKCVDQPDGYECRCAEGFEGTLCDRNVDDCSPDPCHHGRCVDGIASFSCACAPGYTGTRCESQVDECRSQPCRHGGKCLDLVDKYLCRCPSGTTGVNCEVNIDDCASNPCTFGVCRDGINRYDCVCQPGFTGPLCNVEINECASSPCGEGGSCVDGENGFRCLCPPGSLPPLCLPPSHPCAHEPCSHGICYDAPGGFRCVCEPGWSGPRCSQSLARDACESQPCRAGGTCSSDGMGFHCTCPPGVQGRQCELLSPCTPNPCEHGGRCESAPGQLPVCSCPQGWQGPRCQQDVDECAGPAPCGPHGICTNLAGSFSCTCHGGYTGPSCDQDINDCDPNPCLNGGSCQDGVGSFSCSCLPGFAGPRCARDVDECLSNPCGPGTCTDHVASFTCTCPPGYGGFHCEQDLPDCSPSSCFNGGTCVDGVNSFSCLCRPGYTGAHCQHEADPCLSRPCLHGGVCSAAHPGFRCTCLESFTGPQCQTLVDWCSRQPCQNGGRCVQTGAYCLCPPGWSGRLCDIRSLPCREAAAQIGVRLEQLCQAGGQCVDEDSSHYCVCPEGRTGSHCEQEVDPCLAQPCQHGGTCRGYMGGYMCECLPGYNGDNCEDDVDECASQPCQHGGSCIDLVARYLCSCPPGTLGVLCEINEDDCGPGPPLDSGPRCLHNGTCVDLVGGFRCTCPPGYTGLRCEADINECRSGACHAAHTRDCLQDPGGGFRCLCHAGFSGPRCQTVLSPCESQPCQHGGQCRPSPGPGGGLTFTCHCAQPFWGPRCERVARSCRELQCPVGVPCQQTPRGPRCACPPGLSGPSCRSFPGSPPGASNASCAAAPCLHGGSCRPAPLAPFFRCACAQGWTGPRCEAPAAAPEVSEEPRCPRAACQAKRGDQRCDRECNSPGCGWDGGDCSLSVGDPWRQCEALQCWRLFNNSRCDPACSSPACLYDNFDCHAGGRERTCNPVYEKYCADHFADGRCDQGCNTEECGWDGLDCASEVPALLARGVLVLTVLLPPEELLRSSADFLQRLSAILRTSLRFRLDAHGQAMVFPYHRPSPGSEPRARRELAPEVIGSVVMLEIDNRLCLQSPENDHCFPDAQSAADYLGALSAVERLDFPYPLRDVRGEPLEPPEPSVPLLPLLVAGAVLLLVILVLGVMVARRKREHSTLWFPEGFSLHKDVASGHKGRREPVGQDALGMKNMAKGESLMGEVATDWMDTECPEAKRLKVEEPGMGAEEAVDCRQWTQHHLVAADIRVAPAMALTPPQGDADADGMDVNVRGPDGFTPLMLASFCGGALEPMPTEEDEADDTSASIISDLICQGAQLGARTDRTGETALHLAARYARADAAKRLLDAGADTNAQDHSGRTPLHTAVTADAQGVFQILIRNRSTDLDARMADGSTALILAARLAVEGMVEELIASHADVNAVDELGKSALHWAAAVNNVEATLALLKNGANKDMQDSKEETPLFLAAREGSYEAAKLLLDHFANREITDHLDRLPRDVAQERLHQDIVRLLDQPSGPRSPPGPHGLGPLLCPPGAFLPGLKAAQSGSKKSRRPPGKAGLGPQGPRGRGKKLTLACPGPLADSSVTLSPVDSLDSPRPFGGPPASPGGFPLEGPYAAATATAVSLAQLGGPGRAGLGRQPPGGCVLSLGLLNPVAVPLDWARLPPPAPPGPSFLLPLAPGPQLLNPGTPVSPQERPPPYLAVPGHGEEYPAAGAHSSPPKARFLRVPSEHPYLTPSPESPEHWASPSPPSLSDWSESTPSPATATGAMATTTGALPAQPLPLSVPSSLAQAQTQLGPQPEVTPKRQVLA
Chain of Follistatin-related protein 3 (Homo sapiens) (O95633 whole entry, looked up): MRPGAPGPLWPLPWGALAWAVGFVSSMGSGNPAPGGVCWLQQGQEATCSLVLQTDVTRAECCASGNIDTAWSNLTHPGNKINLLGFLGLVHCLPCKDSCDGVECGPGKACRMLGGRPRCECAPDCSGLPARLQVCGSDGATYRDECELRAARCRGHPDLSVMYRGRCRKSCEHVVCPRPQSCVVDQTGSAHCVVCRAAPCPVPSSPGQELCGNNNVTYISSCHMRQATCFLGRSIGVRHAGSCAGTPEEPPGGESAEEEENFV

Take `CCCC=C(CCC)[C@@H](NC(=O)c1ccccc1)c1ccccc1`: the composite z-score is -0.732 in [1]; 0.446 in assay [5]; -0.0446 in assay [7]; -0.96 in assay [8]; -0.177 in assay [9]; -0.0828 in assay [10]. The composite z-score is -0.597 in assay [11]; 0.712 in assay [12]; 1.07 in assay [13]; -0.0829 in assay [15]; -1.87 in assay [16]; -0.292 in [17]. Further, the composite z-score in [18] is -0.501; in [19] it was -0.0056; in assay [20], 1.16. Moreover, the z-score in assay [2] was 0.0874 (inactive); in assay [3] it was -0.272 (inactive); in assay [4] it was 0.912 (inactive); in [6], -0.494 (inactive); in assay [14], -0.0542 (inactive).
Take `CCCCCCc1nc(C2CC2)c(C)c2c1[Si](C(C)C)(C(C)C)OC2`: the composite z-score in [1] was -1.09; in assay [5], -0.492; in assay [7] it was -0.0591; in [8], 0.168; in assay [9], -1.26; in assay [10] it was -0.202. Moreover, the composite z-score was -0.192 in [11]; -0.124 in [12]; 0.109 in assay [13]; -0.391 in [15]; -0.562 in assay [16]; 0.138 in assay [17]. The composite z-score in assay [18] was -0.127; in assay [19], 0.438; in assay [20], 1.54. The z-score is -2.2 (inactive) in assay [2]; -3.58 (inactive) in assay [3]; -1.75 (inactive) in assay [4]; 1.69 (inactive) in assay [6]; -3.06 (inactive) in assay [14].
As to `C=CC[C@@]1(C(=O)N2CCOCC2)N=C(c2ccc(OCCCO)cc2)O[C@@H]1c1ccccc1`, the composite z-score was 0.142 in assay [1]; 2.71 in assay [5]; 0.0634 in [7]; -0.506 in assay [8]; -1.35 in assay [9]; -0.0728 in assay [10]. In addition, the composite z-score in assay [11] is -0.406; in assay [12] it was 0.853; in [13] it was 0.845; in assay [15], 0.293; in [16], 0.175; in assay [17], -0.622. Besides, the composite z-score was -0.72 in assay [18], -0.191 in assay [19] and 0.437 in [20]. Also, the z-score is 0.509 (inactive) in assay [2]; -1.61 (inactive) in assay [3]; 0.352 (inactive) in [4]; 1.33 (inactive) in assay [6]; -0.462 (inactive) in [14].
On to `COCCOC(=O)N1C(=O)[C@@]2(c3cc(C#CCNC(N)=O)ccc31)[C@H](c1ccc(OCCO)cc1)N1[C@H](c3ccccc3)[C@H](c3ccccc3)OC(=O)[C@H]1[C@@H]2C(=O)Nc1nc2ccccc2s1`, for which the composite z-score stood at 0.75 in [1]; 0.376 in assay [5]; 0.162 in assay [7]; 0.895 in [8]; 0.865 in assay [9]; 0.0894 in [10]. Further, the composite z-score was 0.337 in assay [11]; 0.997 in assay [12]; 0.88 in [13]; 0.574 in [15]; -0.289 in [16]; 0.0231 in assay [17]. In addition, the values for the composite z-score in assay [18], in [19] and in assay [20] were 1.01, 1 and 0.926, respectively. Also, the z-score in assay [2] was 1.55 (inactive); in [3], 1.11 (inactive); in assay [4], 3.55 (inactive); in assay [6], 2.56 (inactive); in assay [14], 0.0697 (inactive).
`COc1ccc(C(O)C2C=CC3C(=O)N(C)C(=O)C3N2N2CCCCC2)cc1OCc1ccccc1` (stereo not given): the composite z-score in assay [1] is 0.922; in [5] it was 2.73; in assay [7] it was 0.491; in assay [8], -0.171; in assay [9], 1.12; in assay [10], 0.0787. Further, the composite z-score in assay [11] is 0.774; in [12], 1.1; in assay [13] it was 0.851; in [15], 0.26; in assay [16], 0.636; in [17], -0.001. The values for the composite z-score in [18], in assay [19] and in assay [20] were 0.371, -0.622 and 0.986, respectively. For the same compound, the z-score was 0.371 (inactive) in [2]; -0.0814 (inactive) in [3]; 1.01 (inactive) in [4]; -1.23 (inactive) in [6]; 0.379 (inactive) in assay [14].
